# Experimental data from PubChem BioAssay AID463173 (ICCB-Longwood Screening Facility, Harvard Medical School, 2010).
# The whole screen tested about 52,000 compounds, of which about 1,700 (3.3%) were called active. The full list was thinned out, with actives kept by preference. Values without a mark were called inactive. Rule as the data show it: active = survival mostly below about 52% (no sharp cut-off); inactive = mostly above about 56%.
# Test system: Wild type
# Assay: growth inhibition of S. aureus wild type versus tarO mutant, primary screen, teichoic acid synthesis inhibitors, RN4220, OD600 (AID 463173)
# Conditions: S. aureus RN4220 wild type/DeltatarO growth, OD600, 18 h, active compounds read low, screened at 18.75 µg/mL (by protocol)
row,SMILES,survival
1,CC1CCN(S(=O)(=O)c2ccc3c(ccn3CCC(=O)NCc3ccccc3F)c2)CC1,-6% (active)
2,O=C(CSC1=Nc2ccccc2C2=NC(CC(=O)NC3CCCCC3)C(=O)N12)Nc1ccc(F)cc1 (configuration not stated),71%
3,O=C(NC1CCCC1)c1ccc(CSc2nc3cccnc3n2Cc2ccc(F)cc2)cc1,45%
4,CCCCN(CC)C(=O)CSc1nc2n[nH]c(C)c2c(=N)n1-c1cccc(OC)c1,120%
5,CCCCc1nn2c(=O)cc(COC(=O)C3CCCCC3)nc2s1,70%
6,COc1ccc2c(c1)c1c(c(=O)n(Cc3ccccc3)c(=O)n1CC(=O)Nc1ccccc1F)n2C,129%
7,CC(=O)N1SC(N)=NC1c1ccccc1 (configuration not stated),111%
8,COc1ccc(-c2nnc(SCc3cccc(Cl)c3)o2)cc1,13% (active)
9,COc1ccccc1NC(=O)CSc1ncc2c(n1)-c1cc(Cl)ccc1N(Cc1ccccc1)S2(=O)=O,77%
10,O=C1C2c3ccccc3CCN2C(=O)CN1CCc1ccccc1 (configuration not stated),121%
11,CC(=O)N1CCC(N(Cc2ccc(C)o2)C(=O)Nc2ccc(C)cc2)CC1,70%
12,CCCCCS(=O)(=O)c1oc(-c2cccs2)nc1S(=O)(=O)c1ccc(C)cc1,11% (active)
13,Cc1ccccc1CCNC(=O)c1cc2cc(S(=O)(=O)N3CCCCC3)ccc2n1C,-3% (active)
14,NCCC(=O)N1c2ccccc2Sc2ccc(Cl)cc21,104%
15,CSc1nc(C)cc(Nc2cccc(C(=O)O)c2)n1,87%
16,CCOc1ccc(S(=O)(=O)NCCc2sc(-c3ccc(C)cc3)nc2C)cc1,73%
17,O=C(CN1CCC(O)(c2ccccc2)CC1)NC1CCCCC1,111%
18,Oc1cccc(Nc2nc(-c3ccccc3)nc3ccccc23)c1,19%
19,CC(C)=CCc1c(O)cc(O)c2c1OC(c1ccccc1)CC2=O (configuration not stated),1% (active)
20,O=C(CSc1nc2cc3ccccc3cc2[nH]1)Nc1ccc(F)cc1,76%
21,CCCCC1CCC(CCCC(C)CCC(=O)O)CC1 (configuration not stated),-5% (active)
22,COc1ccc(OC)c(CNC(=O)c2c(C)oc3ncn(C)c(=O)c23)c1,70%

row,SMILES,survival
1,O=S(=O)(c1ccc(F)cc1)N(CC(O)Cn1c2ccccc2c2ccccc21)c1ccccc1 (configuration not stated),63%
2,Brc1ccc(-n2nc(-c3ccccc3)c3cnc4cc5c(cc4c32)OCO5)cc1,112%
3,Cc1nn(S(=O)(=O)c2ccccc2)c(C)c1S(=O)(=O)N1CCC(C)CC1,81%
4,Cc1ccc2oc(-c3cc(N=C/C=C/c4ccc5c(c4)OCO5)ccc3O)nc2c1,113%
5,CCOC(=O)c1ccc(NC(=O)CSc2nc(-c3cccs3)cc(C(F)(F)F)c2C#N)cc1,85%
6,COc1cc(-c2ccno2)ccc1S(=O)(=O)N1CCN(c2ccc(F)cc2)CC1,63%
7,COc1ccc(CNC(=O)C(C)Sc2nc(-c3ccccc3)cc(C(F)(F)F)n2)cc1 (configuration not stated),149%
8,CCOc1cc(CNC(=O)C2CCN(c3nc4ccccc4[nH]3)CC2)cc(OCC)c1OCC,-3% (active)
9,CC(=O)c1[nH]c(C)c(C(=O)NCCc2ccc(C)cc2)c1C,88%
10,COc1ccc(C2c3c(-c4c(C)cc(C)cc4O)n[nH]c3C(=O)N2Cc2ccco2)cc1 (configuration not stated),15%
11,N#Cc1cc[n+](CC(=O)c2cccs2)cc1,102%
12,O=C(CC12CC3CC(CC(C3)C1)C2)N1CCCOC1,114%
13,O=C(Nc1c(C(=O)N2CCN(c3ccccc3)CC2)oc2ccccc12)c1ccc(Br)o1,81%
14,COC(=O)c1ccc(Cl)cc1NC(=O)NCCc1c(C)nn(C)c1C,55%
15,Cc1nn(C(=O)c2cccc([N+](=O)[O-])c2C)c(C)c1S(=O)(=O)N1CCOCC1,64%
16,O=C(Nc1ccc(OCc2cc(=O)n3c4c(sc3n2)CCCC4)cc1)c1cccc(F)c1,78%
17,C=Cc1ccc(CN2C(=O)N(c3ccc(C)c(C)c3)S(=O)(=O)c3ccccc32)cc1,71%
18,Cc1cc(O)c(C(c2ccccc2)N2CCCCC2)c(=O)n1Cc1ccco1 (configuration not stated),77%
19,CC(C)OCCCN(Cc1ccco1)C(=O)c1cc2c(s1)-c1ccccc1OC2,9% (active)
20,Cc1ccc(-c2noc(CNC(=O)COc3cc(C)c(Br)c(C)c3)n2)cc1,89%
21,C=Cc1ccc(CN2C(=O)N(c3ccc(CC)cc3)S(=O)(=O)c3ccccc32)cc1,1% (active)
22,COc1ccc(-c2nnn3c2nc(NCc2ccc(C)cc2)c2ccccc23)cc1,85%

row,SMILES,survival
1,COc1ccc(NC(=O)CSc2ccc(-c3cccs3)nn2)cc1,89%
2,Cc1csc2nc(COC(=O)c3cccc(NC(=O)c4cccc(Cl)c4)c3)cc(=O)n12,-1% (active)
3,O=C(c1cc2c(=O)oc3ccccc3c2s1)N1CCN(c2cccc(Cl)c2)CC1,145%
4,CCCCN1CC(c2nc3ccccc3n2CCCCOc2cccc(C)c2C)CC1=O (configuration not stated),-13% (active)
5,CC(=O)c1cccc(NC(=O)CSc2nc3ccccc3nc2Cc2ccc(F)cc2)c1,73%
6,Cc1cc(C)nc(NS(=O)(=O)c2ccc(NC(=O)c3nc(SC(C)C)ncc3Cl)cc2)n1,79%
7,COc1ccc(CCNc2nc(-c3ccc(C)cc3)cc(C(F)F)n2)cc1OC,100%
8,COc1ccc(N2CCN(C(CNC(=O)CC(C)C)c3ccc4c(c3)OCO4)CC2)cc1 (configuration not stated),83%
9,Cc1ccc(Nc2c3c(nc4nc(-c5cccs5)nn24)CCCC3)cc1F,-3% (active)
10,Cc1ccc(-n2ncc(C(=O)NCCCN3CCN(c4cccc(Cl)c4)CC3)c2-n2cccc2)cc1,59%
11,Cc1cc(S(=O)(=O)Nc2ccc3oc4c(c3c2)CCCC4)ccc1Cl,46%
12,CCc1cccc(-n2nnc(-c3nsc(NC(=O)c4ccc(C)cc4)n3)c2C)c1,53%
13,Cc1cccc(C(=O)OCc2cc(=O)n3ccsc3n2)c1,71%
14,Cc1ccc(NC(=O)C(=O)NCC(c2cccnc2)N2CCN(Cc3ccccc3)CC2)cc1 (configuration not stated),85%
15,COc1cc(C2c3c(oc4ccccc4c3=O)C(=O)N2c2nncs2)cc(OC)c1OC (configuration not stated),76%
16,COc1ccc(NC(=O)c2ccc(CNS(=O)(=O)c3ccc4c(c3)C(C)(C)C(=O)N4C)cc2)cc1,114%
17,Cc1ccc(NC(=O)Cn2c(=O)n(Cc3ccco3)c(=O)c3ccc(C(=O)NC4CCCC4)cc32)c(C)c1,87%
18,CCOC(=O)C1(CC)C(=O)OC(C(=O)NC2CCCCC2)C1C (configuration not stated),112%
19,O=C(CCn1ccc2cc(S(=O)(=O)N3CCCC3)ccc21)NCc1ccccc1Br,72%
20,CCc1nc(SCC(=O)O)c(C#N)cc1C,96%
21,Cn1cc(-c2cc3n(n2)CCC(=O)N3CCCC(=O)NCc2ccc(Cl)cc2)c2ccccc21,124%
22,CCOc1ccc(-n2c(=O)c3c(C)c(C)sc3n(CC(=O)C(C)(C)C)c2=O)cc1,125%

row,SMILES,survival
1,CCOc1ccc(NC(=O)N(Cc2cn(CC)c3ccccc23)C2CCCCCC2)cc1,0% (active)
2,O=C(NCc1cccc(F)c1)c1cccc(NC(=O)c2nsc3ccccc23)c1,87%
3,COc1ccc(Nc2nc(N)nc(CSc3nc4cc(OC)ccc4s3)n2)cc1,8% (active)
4,Cc1ccc(CNC(=O)c2ccc3c(c2)NC(=O)C(CS(=O)(=O)Cc2cccc(F)c2)N3)cc1 (configuration not stated),117%
5,CC1=C(c2ccc(C)cc2)S(=O)(=O)N(Cc2ccc(C(=O)Nc3ccc(F)cc3C)cc2)C1=O,135%
6,CCOc1ccc(CCNC(=O)c2cc3c(s2)-c2ccccc2OC3)cc1OCC,90%
7,O=C(OCc1cc(=O)n2nc(C3CC3)sc2n1)c1ccc(NC(=O)c2ccccc2Cl)cc1,99%
8,CCOC(=O)c1cnc2c(ccc3ccccc32)c1Nc1ccc(OC)c(OC)c1,5% (active)
9,CCc1ccccc1NC(=O)Cn1nc2c3cc(F)ccc3n(Cc3cccc(C)c3)cc-2c1=O,71%
10,O=C1CC(c2nc3ccccc3n2CCCOc2ccccc2)CN1c1ccc(F)cc1 (configuration not stated),107%
11,CCOC(=O)c1cccc(NC(=O)CCn2nc(C)c3c(C)n(-c4ccccc4)nc3c2=O)c1,73%
12,CCS(=O)(=O)c1ccc(C(=O)N2CCN(c3nc4c(OC)ccc(C)c4s3)CC2)cc1,91%
13,C=C(C)CSc1nc2sc3c(c2c(=O)n1-c1ccccc1)CCC(C)C3 (configuration not stated),67%
14,Cc1nnc(N2C(=O)c3oc4ccccc4c(=O)c3C2c2ccc(C(C)(C)C)cc2)s1 (configuration not stated),129%
15,N#Cc1ccccc1NC(=O)C(=O)NCC(c1cccnc1)N1CCN(c2ccccc2)CC1 (configuration not stated),99%
16,CC1=C(C(=O)Nc2ccccc2)C(c2ccc(C)o2)NC(=S)N1 (configuration not stated),109%
17,CCC(=O)N1CCc2cc(Br)cc(S(=O)(=O)N3CCC(C(=O)Nc4cccc(C)c4)CC3)c21,94%
18,Cc1cn(C)c(CC(=O)NCc2ccccc2)c1C(=O)O,80%
19,CCOc1ccc(CCNC(=O)C2CCN(Cc3nc(-c4ccccc4C)oc3C)CC2)cc1OCC,81%
20,COc1cc(C(=O)N(Cc2cccnc2)c2nc3cc(C)c(C)cc3s2)cc(OC)c1OC,22%
21,COc1cc(OC)c(NC(=O)CCCn2nc(C)c3c(C)n(-c4ccccc4)nc3c2=O)cc1Cl,0% (active)
